Experimental data published in PubChem BioAssay (NCI).
The panel holds about 83,000 compounds, 20% with a hit somewhere; the sample as a whole holds those more often.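 Activity criterion: percent growth below 10, measured after cells in 96-well plates were exposed to a single compound concentration for 48 hours.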 Unmarked numbers belong to inactive results. Activity calls are given as the source filed them.

Columns and labels:
Assay in all cases: NCI-60 one-dose screen, 48 h (100 = growth as untreated, 0 = no growth, -100 = all killed)
Settings in all cases: 10 µM unless noted
[1] = system: HT29 colon
[2] = system: SNB-19 CNS
[3] = system: U251 CNS
[4] = system: PC-3 prostate
[5] = system: SK-MEL-5 melanoma
[6] = system: UACC-62 melanoma
[7] = system: LOX IMVI melanoma
[8] = system: SK-MEL-28 melanoma
[9] = system: SK-MEL-2 melanoma

SMILES	growth [1]	growth [2] [%]	growth [3]	growth [4]	growth [5]	growth [6]	growth [7]	growth [8]	growth [9]
Cn1c(N)c(N=O)c(=O)[nH]c1=O	98.8%	105	95.9%	98.7%	102%	103%	102%	108%	97.8%
CN1C(=O)/C(=C/c2nc(-c3cccc(F)c3)n3ccccc23)c2ccccc21	89%	76.8	56.7%	81.6%	64%	71.3%	48.8%	89.1%	68.2%
COc1ccc(-c2cncn2-c2ccc(-c3nc4cc(OC)c(OC)c(OC)c4s3)cc2)cc1N	43.7%	72.1	56.3%	30.1%	26.9%	53.7%	62.4%	78.5%	7.6% (active)
c1ccc(Nc2nnc(-c3cc(-c4cccnc4)n(-c4ccccc4)n3)s2)cc1	3.7% (active)	102	69.5%	82.4%	69.9%	84.1%	69.8%	106%	96.5%
COc1ccc(-c2c(N)noc2-c2cc(OC)c3c(c2)OCCO3)cc1	8.42% (active)	46.2	25.5%	26.8%	-21.3% (active)	32.7%	19.6%	–	49.9%
CCC(C)CC(CC)NCCN1CCN(C(CC)CC(C)CC)C1=S (stereo not given)	-24.6% (active)	47.1	25.2%	33.4%	–	23.9%	-0.0423% (active)	20.3%	94.1%
O=C1C[C@@H]2/C(=C(O)\C=C\c3ccccc3)C(=O)C=C[C@@H]2O1	-53.2% (active)	58.7	1.95% (active)	37.8%	39.7%	-50.7% (active)	-68% (active)	-23.7% (active)	-35% (active)
COc1ccc(C2CC(c3ccc(OC)c(OC)c3)=NN2C(=O)c2cc(OC)c(OC)c(OC)c2)c(OC)c1 (stereo not given)	59.9%	91.8	80.6%	64.3%	42%	58%	56.6%	80.2%	68.2%
COC1=CC(c2ccc[nH]2)=N/C1=C\c1[nH]c(C)c(C(=O)CCC(=O)Oc2ccc3c(c2)CCC2C3CC[C@]3(C)C(=O)CC[C@@H]23)c1C (stereo not given in full)	26.8%	95.4	53%	60.6%	78%	65%	–	97.3%	91.3%
COc1cc(C2C=C(c3ccc(C)cc3)Nc3nc(SC)[nH]c(=O)c32)ccc1Oc1ccnc2cc(Cl)ccc12 (stereo not given)	65.3%	71.7	80.1%	60.2%	63.1%	61.5%	79.9%	97%	78.9%
COc1cc(C2CC(c3ccc(C)cc3)=NN2C(C)=O)ccc1Oc1ccnc2cc(Cl)ccc12 (stereo not given)	77.1%	58.1	14.7%	67.9%	91.1%	72.5%	65.6%	108%	60.6%
CCCCCCCCCCCCCCCCCc1nccn1CCO	13.6%	66.9	33.7%	55.9%	70.4%	92.4%	-44.4% (active)	–	82.2%
CC(=O)Oc1ccc(C2OC(c3ccc4ccccc4c3OC(C)=O)=NN2C(C)=O)c(OC(C)=O)c1 (stereo not given)	27.2%	36.9	13.2%	24.5%	-9.16% (active)	-11.8% (active)	4.67% (active)	37.9%	13%
CCCn1cnc2c1c(=O)n(CCCCC(C)=O)c(=O)n2C	95.8%	120	95.5%	99.2%	104%	104%	–	114%	108%
Cc1cc([N+](=O)[O-])c(C)cc1C(=O)O	104%	101	109%	99%	–	100%	103%	110%	114%
CCCCCCCCCCCCCCCCCC1=NC(C)(C)CN1CCO	-44.7% (active)	38.2	-57.9% (active)	-52.4% (active)	-65.3% (active)	-77.1% (active)	-67% (active)	-78% (active)	-66.2% (active)
CCCCCCCCCCSc1ncnc2nc[nH]c12	90.9%	74.7	68.8%	79.8%	56.4%	69.9%	56.3%	116%	101%
CCOC(=O)C1C(=O)OC2CCCCC21 (stereo not given)	110%	97.6	101%	107%	114%	99.8%	105%	109%	118%
Clc1nc(Cl)c2ncn(-c3ccccc3)c2n1	43.4%	103	42.7%	95.7%	78.6%	69%	0.438% (active)	91.1%	17.8%
CN1C(=O)C(=Cc2cn(Cc3ccccc3)c3ccc(Br)cc23)C(=O)N(C)C1=O	101%	98.6	97.5%	89.1%	–	73.3%	102%	113%	107%
CC[C@H](C)C(=O)O[C@H]1C[C@@H](C)C=C2C=C[C@H](C)[C@H](CC[C@@H]3C[C@@H](O)CC(=O)O3)[C@H]21	95.4%	64.9	25.2%	33.9%	–	23.7%	25.1%	90.6%	36.8%
O=[N+]([O-])c1ccc2c(c1)S(=O)c1cc([N+](=O)[O-])ccc1N2	95%	109	105%	88.6%	96.2%	93.5%	–	104%	105%
O=C(CSCC(=O)N/N=C/c1ccccc1O)N/N=C\c1ccccc1O	42.7%	31.2	26.8%	25%	24%	11.2%	12.4%	40.4%	16.7%
O=C1Nc2ccc(F)cc2/C1=C/c1nc(-c2ccc(F)cc2)n2ccccc12	95.6%	105	83.5%	115%	103%	97%	92.9%	112%	132%
CC(C)[C@H]1CC[C@H]2[C@@H](CC[C@H]3[C@](C)(CN)CCC[C@]23C)C1	-57.7% (active)	98.1	6.81% (active)	65.1%	99.5%	92.7%	–	102%	80.3%
